BAZ2B inh = blocks human BAZ2B; hit rate 4.4% among 360,000; Potency, µM (top dose mostly 114 µM), hits mostly inhibitors; Q9UIF8; AlphaScreen BAZ2B-H3K14Ac peptide displacement; also: nearly all actives have a fitted effect of over 60% in size
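Complex of BAZ2B and biotin-H3K14Ac (50 nM apiece) forms over 30 min at RT, then faces library compounds up to 110 uM for another 30 min; AlphaScreen beads added, 20 min dark incubation, luminescence read.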
L3MBTL1 block = inhibitors of human L3MBTL1 | AlphaScreen L3MBTL1–H3K9me1 peptide binding | Potency, µM (highest dose often 57.1 µM), actives largely listed as inhibitors | hit rate 0.66% among 230,000 | AID 485360; also: nearly all actives have a fitted effect of over 60% in size
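Read-out is AlphaScreen signal from streptavidin donor and nickel chelate acceptor beads (10 ug/mL final each) bridging L3MBTL1 (50 nM) and biotinylated K9-monomethylated H3(1-15) peptide (75 nM), after 30 min compound exposure at room temperature.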
G9a inh = inhibitors of human histone lysine methyltransferase G9a; G9a H3K9 monomethylation, AlphaScreen, 2 h; Potency, µM (highest dose often 102 µM), usual class: inhibitors; hit rate 8.8% among 350,000; Q96KQ7; also: nearly all actives have a fitted effect of over 75% in size
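AlphaScreen read-out: biotin-H3K9 peptide (500 nM) methylation by 20 nM enzyme with 20 uM SAM, 2 h at room temperature after 15 min compound preincubation; anti-monomethyl H3K9 antibody plus donor/acceptor beads, 10 min dark.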
PI5P4Ka inh = blocks human PI5P4K alpha kinase activity; P48426; PI5P4Kalpha enzyme, ADP-Glo luminescence, 60 min; active compounds read low; max response, %; hit rate 1.2% among 330,000; AID 652105; active = max response of -50% or lower; inconclusive = between -30% and -50%; inactive = -30% or higher; also: value at the top dose of about 77 µM
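Enzyme plus substrate dispensed, test compounds pinned in, then ATP (5 microM final) added. After 60 min at RT, ADP-Glo reagent 1 for 45 min and reagent 2 for 30 min preceded luminescence imaging.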
HP1b chromo inh = inhibitors of HP1-beta chromodomain binding to methylated histone tails; P83916; AlphaScreen HP1-beta / biotin-H3K9me3 peptide binding; Potency, µM (series often up to 114 µM), hits mostly inhibitors; hit rate 0.56% among 390,000; also: nearly all actives have a fitted effect of over 70% in size
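HP1-beta protein (50 nM final) preincubated 30 min at room temperature with biotinylated H3(1-18)K9me3 peptide (50 nM) in PBS pH 7.4, 0.01% Tween-20, then compound added for 30 min. AlphaScreen streptavidin donor/nickel chelate acceptor beads (10 ug/mL final), 30 min dark, luminescence read.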
JMJD2A Tudor = blocks the human JMJD2A Tudor domain; AID 504339; Potency, µM (titrated, usually from 114 µM), actives largely listed as inhibitors; AlphaScreen JMJD2A-Tudor / H3K4me3 peptide binding; hit rate 4.4% among 390,000; also: nearly all actives have a fitted effect of over 50% in size
Hits are given with their value; n = inactive; u = inconclusive; x = no result given; [ ] = dose if it differs, or a comment. An excerpt weighted towards active compounds, which were near 11% of everything screened. Unless noted, calls follow the shape of the dose curve; as a rule, active = well fitted inhibition curve with a large enough effect; inconclusive = small, poorly fitted or top-dose-only effect; inactive = no such curve, though single readings can be large or run the other way.

SMILES	BAZ2B inh	L3MBTL1 block	G9a inh	PI5P4Ka inh	HP1b chromo inh	JMJD2A Tudor
Cc1ccc(Nc2c(-c3c[nH]c4ccccc34)nc3cc(C)ccn23)cc1	u	x	u	x	u	25µM
O=C(CCc1ccccc1)N1CCc2c([nH]c3ccccc23)C1c1ccc(F)cc1 (stereo not given)	u	x	n	x	n	u
COc1ccc(OCCCN2CCCC(C)C2)cc1 (stereo not given)	n	n	7.1µM	n	u	n
O=C(Nc1nc2n(n1)C(c1ccccc1)C=C(c1ccccc1)N2)c1ccccc1 (stereo not given)	20µM	x	10µM	x	n	56.2µM
O=C(c1ccccc1O)N1CCOCC1	n	n	n	n	n	n
CCCCN1C(=O)C(NC(C)=O)c2ccccc21 (stereo not given)	n	n	22µM	n	n	n
S=c1[nH]ccn1-c1cccc(Cl)c1	n	n	u	n	n	7.9µM
O=S(=O)(c1ccccc1)c1nc(-c2ccc(F)cc2)oc1N1CCCCCC1	u	x	13µM	x	n	n
Cc1c(NC(=O)c2ccc(-c3cccc([N+](=O)[O-])c3)o2)cccc1-c1nc2cc(Cl)ccc2o1	n	x	n	x	n	n
O=c1c2ccccc2sn1-c1ccccc1	7.94µM	x	u	-95.5	u	3.98µM
CCOC(=O)c1sc(NC(=O)C2c3ccccc3Oc3ccccc32)c(C(=O)OCC)c1C	n	x	n	x	n	n
CC(=O)c1sc(NC(=O)c2ccc(Cn3cc(Br)cn3)o2)nc1C	n	n	45µM	u	n	n
COc1ccc(Cl)cc1-c1nc(SCC(=O)N(C)C)n[nH]1	n	x	n	n	n	n
Cc1ccc(C)c(/C=C/C(=O)c2ccccc(=O)c2O)c1	56.2µM	n	44.7µM	n	n	u
COCCn1c(=S)[nH]c2sc3c(c2c1=O)CCCC3	n	x	7.9µM	n	n	n
COc1ccc(NC(=O)CCN2CCCCCC2)c(OC)c1	n	n	u	x	n	n
C/C=C/c1ccc(OCCCN2C(=O)NC(C)(C)C2=O)c(OC)c1	n	n	n	x	n	n
O=C(NCCCN1CCCCCC1)C(c1ccccc1)C1CCCCC1 (stereo not given)	x	x	n	x	x	x
Cc1ccc(S(=O)(=O)N2CCN(C(=O)COC(=O)CNC(=O)c3ccccc3)CC2)c(C)c1	n	u	n	n	n	n
